Sampled rows, rich in hits. Any-hit rate of the full collection: about 11%.
Pf growth 96h: inhibits malaria parasite growth, 96 h. P. falciparum luciferase reporter growth, 96 h. Potency, µM (highest dose often 28.7 µM), for the others: top-dose activity change, negative = inhibition, hits mostly inhibitors. 320,000 compounds, 6.9% hits; note: % is set by controls: 0 for no effect and ±100 for the full control effect
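96 h incubation, 37 C, 5% CO2, of luciferase-reporter P. falciparum-infected RBCs (2% hematocrit, 0.05% parasitemia final) with test compounds; endpoint luminescence.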
VACV Venus inh: vaccinia inhibition (Venus reporter). 330,000 compounds, 0.46% hits. Vaccinia virus Venus reporter expression, fluorescence. Potency, µM (top dose mostly 36.5 µM), for the others: top-dose activity change, negative = inhibition, usual class: inhibitors; calls by dose curve; tested in A549 cells; note: % is set by controls: 0 for no effect and ±100 for the full control effect; nearly all actives have a fitted effect of over 30% in size
Pf growth 48h: P. falciparum growth inhibition at 48 hours (one generation); P. falciparum luciferase growth in erythrocytes, 48 h; Potency, µM (series often up to 28.7 µM), inactives show top-dose activity change, negative = inhibition, hits mostly inhibitors; 310,000 compounds, 5.9% hits; AID 504832; note: % is set by controls: 0 for no effect and ±100 for the full control effect
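Parasite viability was followed by luminescence of a genomically integrated firefly luciferase. Cultures held 0.1% parasitemia at 2% hematocrit (final), incubated under 5% CO2 at 37 C.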
Vaccinia mCherry: inhibitors of vaccinia virus infection (mCherry reporter signal); Vaccinia virus mCherry reporter infection, fluorescence; Potency, µM (highest dose often 36.5 µM), inactives show at the highest dose activity change, negative = inhibition, usual class: inhibitors; 310,000 compounds, 0.63% hits; AID 720579; calls by dose curve; tested in A549 cells; note: % is set by controls: 0 for no effect and ±100 for the full control effect; nearly all actives have a fitted effect of over 35% in size
NS1 inh: inhibitors of influenza NS1 protein function; 270,000 compounds, 0.4% hits; AID 2326; Potency, µM (doses to about 46.1 µM), for inactives: at the top dose activity, positive = more growth; calls by dose curve; note: actives are rising curves; nearly all actives have a fitted effect of over 50% in size
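A cell-based growth assay was used: compounds that relieve NS1-induced slow growth of budding yeast raise OD600. Assay medium was yeast nitrogen base with ammonium sulphate and -URA supplement, pH 6.0, with 2% galactose.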
HCV inh: blocks hepatitis C virus. Huh7.5.1 HCVcc-Cre infection, luciferase reporter, 44 h. Potency, µM (series often up to 41.8 µM), without a hit: top-dose activity change, negative = inhibition, hits mostly inhibitors. 340,000 compounds, 3.4% hits. AID 651820; note: % is set by controls: 0 for no effect and ±100 for the full control effect
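Cells (1,000/well) were plated 4 h before compound, then infected with HCVcc-Cre virus (~0.5 moi). After 44 h further culture, infection was read as luciferase luminescence following a 15 min substrate incubation at room temperature.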
The depositor's hits bear a star; i = inactive; ? = inconclusive; . = no result shown; [ ] = remark or other dose. Unless noted, calls come from the whole dose curve; as a rule, active = well fitted inhibition curve with a large enough effect; inconclusive = small, poorly fitted or top-dose-only effect, or another doubt; inactive = no such curve, though single readings can be large or run the other way. Potency is the fitted concentration of half-maximal effect.

SMILES	Pf growth 96h	VACV Venus inh	Pf growth 48h	Vaccinia mCherry	NS1 inh	HCV inh
CCOC(=O)C1CCN(c2nc3c(S(=O)(=O)c4ccc(Br)cc4)nnn3c3ccsc23)CC1	.	-17.7%	.	-13.7%	.	.
CC(=O)/C(=N\Nc1ccccc1)Sc1nnc(-c2ccccc2)n1-c1ccccc1	?	-2.2%	-27.1%	-12.6%	3.0%	-18.5%
C=C1C(=O)[C@]23C[C@H]1CCC2[C@]1(C)CCC[C@@](C)(C(=O)O)C1C[C@@H]3O (some centres not stated)	.	3.55µM*	.	6.31µM*	.	.
Cc1cc(OCc2cc(C(=O)NCc3csc(C(C)C)n3)no2)cc(C)c1Cl	-2.5%	-26.3%	64.8%	-18.8%	-11.2%	.
CC(C)c1ccccc1NC(=O)Nc1nnc([C@@H]2C[C@H](O)[C@@H](CO)O2)s1	.	-23.4%	.	-13.3%	.	.
Cc1cccc(NC(=O)CSc2nc(-c3ccccc3)cn2-c2ccccc2)c1C	.	-13.5%	.	-11.8%	.	.
COc1ccccc1C(=O)Nc1ccc(S(=O)(=O)N2CCN(C)CC2)cc1	.	-28.1%	.	-21.4%	.	0.2%
COc1cccc(CNC(=O)c2ccc(S(=O)(=O)N3CCOCC3)cc2)c1	-16.3%	-26.5%	?	-4.5%	.	5.4%
CCOC(=O)N1CCN(C(=O)C2CCN(S(=O)(=O)c3cc(Cl)ccc3Cl)CC2)CC1	28.7%	.	7.38µM*	.	-47.0%	-1.0%
CCn1c(C)nc2cc(C(=O)N/N=C/c3cccc(OC)c3O)ccc21	?	?	?	10µM*	-8.4%	?
CC(C)Cn1c(SCc2nc3ccccc3c(=O)[nH]2)nc2ccccc2c1=O	71.1%	.	7.38µM*	.	1.7%	0.6%
Cc1ccc(C(=O)CC2(O)C(=O)N(Cc3ccccc3)c3ccccc32)o1 (configuration not stated)	?	-2.8%	2.3%	.	0.5%[9.22 µM]	-9.3%
CCc1ccccc1NC(=O)c1ccc(-n2c(C)ccc2C)cc1	14.7µM*	-15.8%	?	-28.0%	8.9%	?
CC(/C=C1\SC(=S)N(NC(=O)c2ccc(O)cc2)C1=O)=C\c1ccccc1	?	-5.5%	-6.8%	i	-23.0%	-10.9%
CC1=C(C(=O)OCc2ccc3c(c2)OCO3)C(c2cccc([N+](=O)[O-])c2)NC(=O)N1 (configuration not stated)	31.2%	-19.9%	4.5%	?	.	11.2µM*
C=CCSc1nc2ccccc2c(=O)n1Cc1ccccc1	84.5%	-13.2%	11.7µM*	-18.6%	.	-12.3%
COc1ccc(/C=N/NC(=O)c2ccc(CN3c4cccc5cccc(c45)S3(=O)=O)cc2)cc1	?	-14.7%	?	-13.9%	?	-19.4%
CCN(CC(=O)Nc1ccc(OC)cc1)CC(=O)Nc1sc2c(c1C(=O)OC)CCCC2	-70.4%	.	?	.	.	7.94µM*
COc1ccc2[nH]c(=O)c(CN(CCc3ccccc3)Cc3nnnn3CC3CCCO3)cc2c1 (configuration not stated)	.	-21.6%	-1.2%	-3.3%	-9.9%	-8.0%
O=C(NC1CCCCCC1)c1cc(S(=O)(=O)N2CCOCC2)ccc1N1CCCCC1	6.57µM*	.	?	.	-3.0%	-22.2%
CC(C)CC(OC(=O)c1cccs1)C(=O)NCC1CCCO1 (configuration not stated)	.	.	3.2%	.	1.0%	?
O=C(OCc1cccc(Cl)c1)c1cc(S(=O)(=O)N2CCCCC2)ccc1N1CCOCC1	13.1µM*	-29.8%	?	-10.9%	15.3%	11.2µM*
COc1ccc(C(C)=O)cc1CSc1nnc(Nc2ccc(C)cc2C)s1	?	8.1%	?	?	1.5%	?
COC(=O)C1=C(C)NC(C)=C(C(=O)OC(C)C)C1c1cccc2nonc12 (configuration not stated)	.	-17.3%	.	-4.3%	.	-25.0%
CC1=CC(C)(C)N2C(=O)C3(C(C#N)=C(N)OC4=C3C(=O)CC(C)(C)C4)c3c(C)c(C)cc1c32 (configuration not stated)	4.15µM*	.	.	.	-7.6%	1.9%
O=C(Nc1ccc2c(c1)oc1ccccc12)c1cccnc1	2.08µM*	-19.7%	?	.	-51.0%	?
CN(C(=O)c1cccc(NC(=O)Cc2cccc(NC(=O)C3CCCN(C(=O)CCc4ccccc4)C3)c2)c1)C1CCC1 (configuration not stated)	.	?	.	?	.	3.55µM*
Cc1cc(C)nc(SCc2nc3ncccn3c2Br)n1	4.15µM*	0.3%	8.28µM*	.	-7.5%	8.1%

Bioassay records deposited in PubChem by National Center for Advancing Translational Sciences (NCATS).
